# From PubChem BioAssay (Tox21)
# Several values for one entry are separate records, joined by “and”; a condition that tells them apart may be missing. Equal values may be shown once. Results filed as inconclusive are left out. Entries that show only a call come without a potency. Values without a mark were called inactive. Activity calls are given as the source filed them. The call rests on the fitted dose curve; in most records, active means well fitted curve in the direction sought with a large enough effect in the repeat runs; inconclusive means weak or mixed curves; inactive means no such curve, though single readings can be large; an effect the other way counts as inactive or inconclusive.
# Assays:
# [1] = target: Cytochrome P450 2C19 (Homo sapiens) (UniProt P33261); experiment: Cytochrome P450 Family 2 Subfamily C Member 19 (CYP2C19) small molecule antagonists: luciferase reporter qHTS assay (AID 1671197); further: nearly all actives have a fitted effect of over 65% in size; on activity change, negative = inhibition: series mostly up to about 120 µM
# Outline: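 Inhibition of CYP2C19 was scored from loss of luminescence in a P450-Glo proluciferin substrate assay, NADPH-started and run 1 h at 37C, with ketoconazole as positive control.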
# [2] = target: Cytochrome P450 2C9 (Homo sapiens) (UniProt P11712); experiment: Cytochrome P450 Family 2 Subfamily C Member 9 (CYP2C9) small molecule antagonists: luciferase reporter qHTS assay (AID 1671198); further: nearly all actives have a fitted effect of over 50% in size; on activity change, negative = inhibition: series mostly up to about 120 µM
# Outline: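 P450-Glo proluciferin substrate with CYP2C9 enzyme; 10 min RT preincubation, then NADPH regeneration 1 h at 37C; luciferin detection reagent 20 min RT, luminescence in relative luminescence units.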
# [3] = target: Cytochrome P450 1A2 (Homo sapiens) (UniProt P05177); experiment: Cytochrome P450 Family 1 Subfamily A Member 2 (CYP1A2) small molecule antagonists: luciferase reporter qHTS assay (AID 1671199); further: nearly all actives have a fitted effect of over 50% in size; on activity change, negative = inhibition: series mostly up to about 120 µM
# Outline: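 Signal from luciferin formed by CYP1A2 from a proluciferin substrate is read as luminescence, expressed in relative luminescence units. Compounds sit with enzyme 10 min, NADPH-driven reaction runs 1 h, all at room temperature.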
# [4] = target: Voltage-gated inwardly rectifying potassium channel KCNH2 (Homo sapiens) (UniProt Q12809); experiment: Human Ether-a-go-go-Related Gene (hERG) channel small molecule antagonists: fluorescence cell-based qHTS assay (AID 1671200); further: nearly all actives have a fitted effect of over 50% in size;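 on activity change, negative = inhibition: hERG-expressing U2OS cells given a thallium stimulus after FluxOR II dye loading; series mostly up to about 77 µM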
# Outline: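 In this thallium-flux screen, overnight-cultured U2OS cells bearing the channel are dye-loaded in darkness for an hour, rested 10 min at room temperature, and then monitored kinetically at 480/540 nm for two minutes post-stimulus.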
# [5] = target: Cytochrome P450 3A4 (Homo sapiens) (UniProt P08684); experiment: Cytochrome P450 Family 3 Subfamily A Member 4 (CYP3A4) small molecule antagonists: luciferase reporter qHTS assay (AID 1671201); further: nearly all actives have a fitted effect of over 50% in size; on activity change, negative = inhibition: series mostly up to about 120 µM
# Outline: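 CYP3A4 activity was followed with a P450-Glo proluciferin substrate. Test compounds in DMSO were preincubated 10 min; NADPH regeneration then ran 1 h, and light output was read 20 min after detection reagent.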
# Potency means the concentration at half of the fitted maximal effect.
# Sequence of Cytochrome P450 2C9 (Homo sapiens) (P11712 whole entry, looked up): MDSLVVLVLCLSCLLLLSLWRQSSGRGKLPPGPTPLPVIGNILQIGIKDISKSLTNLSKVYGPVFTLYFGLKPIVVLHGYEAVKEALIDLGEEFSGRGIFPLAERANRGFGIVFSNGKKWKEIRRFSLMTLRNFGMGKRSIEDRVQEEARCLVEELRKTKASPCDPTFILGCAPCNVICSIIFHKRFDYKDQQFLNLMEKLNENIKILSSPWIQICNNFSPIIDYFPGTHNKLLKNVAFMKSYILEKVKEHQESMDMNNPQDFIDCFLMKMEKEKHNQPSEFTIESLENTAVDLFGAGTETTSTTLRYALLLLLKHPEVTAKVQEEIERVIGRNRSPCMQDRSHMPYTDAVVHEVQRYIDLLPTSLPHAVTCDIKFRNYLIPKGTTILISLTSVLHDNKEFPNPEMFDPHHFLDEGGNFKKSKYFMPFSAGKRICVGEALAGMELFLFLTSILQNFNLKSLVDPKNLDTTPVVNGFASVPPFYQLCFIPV
# Sequence of Cytochrome P450 2C19 (Homo sapiens) (P33261 whole entry, looked up): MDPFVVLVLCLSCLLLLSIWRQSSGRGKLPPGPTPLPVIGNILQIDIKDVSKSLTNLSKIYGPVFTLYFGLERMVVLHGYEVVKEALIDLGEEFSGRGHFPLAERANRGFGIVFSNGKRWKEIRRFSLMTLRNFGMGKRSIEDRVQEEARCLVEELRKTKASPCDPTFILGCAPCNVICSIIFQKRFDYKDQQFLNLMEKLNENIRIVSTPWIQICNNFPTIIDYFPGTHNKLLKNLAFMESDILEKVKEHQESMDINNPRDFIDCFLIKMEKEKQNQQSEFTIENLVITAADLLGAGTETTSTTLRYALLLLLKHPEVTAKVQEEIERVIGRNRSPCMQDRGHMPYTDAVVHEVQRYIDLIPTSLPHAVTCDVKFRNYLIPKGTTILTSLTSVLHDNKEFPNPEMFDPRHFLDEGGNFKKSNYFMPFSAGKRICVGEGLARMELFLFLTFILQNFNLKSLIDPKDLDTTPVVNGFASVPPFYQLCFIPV
# Sequence of Voltage-gated inwardly rectifying potassium channel KCNH2 (Homo sapiens) (Q12809 whole entry, looked up): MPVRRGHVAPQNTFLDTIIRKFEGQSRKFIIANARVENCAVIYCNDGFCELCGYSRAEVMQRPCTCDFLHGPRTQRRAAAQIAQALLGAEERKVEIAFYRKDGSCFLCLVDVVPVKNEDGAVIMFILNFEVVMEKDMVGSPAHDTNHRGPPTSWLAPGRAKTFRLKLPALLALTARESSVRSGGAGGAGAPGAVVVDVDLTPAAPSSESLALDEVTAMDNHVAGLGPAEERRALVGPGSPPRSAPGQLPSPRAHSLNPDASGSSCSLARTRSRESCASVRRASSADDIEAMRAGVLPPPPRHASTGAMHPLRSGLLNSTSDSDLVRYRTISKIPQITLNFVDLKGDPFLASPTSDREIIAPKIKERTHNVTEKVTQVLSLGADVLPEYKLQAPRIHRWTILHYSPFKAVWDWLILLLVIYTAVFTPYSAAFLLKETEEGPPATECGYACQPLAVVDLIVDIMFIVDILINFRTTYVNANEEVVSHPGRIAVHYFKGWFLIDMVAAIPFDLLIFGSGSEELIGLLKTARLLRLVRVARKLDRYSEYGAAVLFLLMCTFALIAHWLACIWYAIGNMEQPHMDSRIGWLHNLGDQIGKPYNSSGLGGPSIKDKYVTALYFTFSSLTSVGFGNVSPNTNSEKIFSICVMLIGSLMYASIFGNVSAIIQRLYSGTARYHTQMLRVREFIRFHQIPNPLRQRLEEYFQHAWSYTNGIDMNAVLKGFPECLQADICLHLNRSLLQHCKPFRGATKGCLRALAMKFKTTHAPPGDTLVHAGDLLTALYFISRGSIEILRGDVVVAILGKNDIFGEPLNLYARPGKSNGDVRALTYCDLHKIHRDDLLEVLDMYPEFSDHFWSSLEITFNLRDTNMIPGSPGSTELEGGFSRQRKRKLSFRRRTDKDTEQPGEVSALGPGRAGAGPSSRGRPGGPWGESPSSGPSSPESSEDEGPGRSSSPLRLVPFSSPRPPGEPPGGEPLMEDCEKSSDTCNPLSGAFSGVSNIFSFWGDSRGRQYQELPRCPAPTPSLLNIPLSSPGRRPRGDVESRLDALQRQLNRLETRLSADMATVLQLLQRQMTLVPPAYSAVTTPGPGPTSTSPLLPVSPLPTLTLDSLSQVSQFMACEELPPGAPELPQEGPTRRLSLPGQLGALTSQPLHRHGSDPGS
# Sequence of Cytochrome P450 3A4 (Homo sapiens) (P08684 whole entry, looked up): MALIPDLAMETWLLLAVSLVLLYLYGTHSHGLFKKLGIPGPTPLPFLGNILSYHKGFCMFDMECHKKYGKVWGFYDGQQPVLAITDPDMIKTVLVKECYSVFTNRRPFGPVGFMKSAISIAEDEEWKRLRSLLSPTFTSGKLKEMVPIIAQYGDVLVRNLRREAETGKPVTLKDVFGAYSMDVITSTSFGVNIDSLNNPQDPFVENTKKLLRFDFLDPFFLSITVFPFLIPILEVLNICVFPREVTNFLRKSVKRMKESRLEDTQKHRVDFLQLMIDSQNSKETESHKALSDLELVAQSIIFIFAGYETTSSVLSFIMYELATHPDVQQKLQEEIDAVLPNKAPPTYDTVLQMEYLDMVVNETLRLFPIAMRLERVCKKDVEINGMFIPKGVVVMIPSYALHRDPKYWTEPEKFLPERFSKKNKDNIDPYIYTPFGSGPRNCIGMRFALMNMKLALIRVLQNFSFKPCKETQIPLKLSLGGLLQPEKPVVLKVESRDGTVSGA
# Sequence of Cytochrome P450 1A2 (Homo sapiens) (P05177 whole entry, looked up): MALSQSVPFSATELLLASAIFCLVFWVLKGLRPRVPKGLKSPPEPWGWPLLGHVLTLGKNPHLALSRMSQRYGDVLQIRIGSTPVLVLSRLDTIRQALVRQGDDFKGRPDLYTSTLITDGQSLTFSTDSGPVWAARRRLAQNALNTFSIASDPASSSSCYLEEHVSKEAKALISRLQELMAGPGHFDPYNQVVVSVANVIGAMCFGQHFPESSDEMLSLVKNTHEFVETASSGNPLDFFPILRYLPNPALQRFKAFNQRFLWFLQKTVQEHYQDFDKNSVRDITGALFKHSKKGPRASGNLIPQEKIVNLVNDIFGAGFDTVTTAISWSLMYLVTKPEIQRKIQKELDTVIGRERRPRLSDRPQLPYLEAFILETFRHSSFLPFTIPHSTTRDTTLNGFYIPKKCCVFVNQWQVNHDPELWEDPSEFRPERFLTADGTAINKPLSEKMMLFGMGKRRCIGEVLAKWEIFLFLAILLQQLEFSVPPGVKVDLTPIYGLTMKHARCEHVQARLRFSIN
compound,measurement,setting,value
CCCOc1ccc(S(=O)(=O)N2CCN(CC)CC2)cc1-c1nc2c(CC)n(Cc3ccccn3)nc2c(=O)[nH]1,Potency,[1],71 µM (active)
same,Potency,[2],3.17 µM (active)
same,Potency,[3],inactive
same,Potency,[4],21.9 µM (active)
same,Potency,[5],0.399 µM (active)
CC(C)(CCl)c1ccccc1,Potency,[1],inactive
same,Potency,[2],inactive
same,Potency,[3],inactive
same,Potency,[4],inactive
same,Potency,[5],inactive
C[N+]1(C)CCC(=C(c2ccccc2)c2ccccc2)CC1,Potency,[1],inactive
same,Potency,[2],inactive
same,Potency,[3],inactive
same,Potency,[4],8.49 µM (active)
same,Potency,[5],inactive
O=C(CCCN1CCN(c2ccc(F)cc2)CC1)NC1c2ccccc2CSc2ccccc21 (stereo unspecified),Potency,[1],4.36 µM (active)
same,Potency,[2],6.92 µM (active)
same,Potency,[3],inactive
same,Potency,[4],1.9 µM (active)
CCOC(=O)OCC,Potency,[1],inactive
same,Potency,[2],inactive
same,Potency,[3],41.5 µM (active)
same,Potency,[4],inactive
O=C(c1ccc(O)cc1)c1ccc(Cl)cc1,Potency,[1],18.2 µM (active)
same,Potency,[2],25.7 µM (active)
same,Potency,[3],18.2 µM (active)
same,Potency,[4],inactive
N#C/C(=C1/SC[C@@H](c2ccc(Cl)cc2Cl)S1)n1ccnc1,Potency,[1],0.389 µM (active)
same,Potency,[2],0.389 µM (active)
same,Potency,[3],0.288 µM (active)
same,Potency,[4],3.01 µM (active)
CC(=O)CC(c1ccc([N+](=O)[O-])cc1)c1c(O)c2ccccc2oc1=O (stereo unspecified),Potency,[1],8.71 µM (active)
same,Potency,[2],2.45 µM (active)
same,Potency,[3],inactive
same,Potency,[4],inactive
same,Potency,[5],inactive
COc1cc2ncnc(Nc3ccc(F)c(Cl)c3)c2cc1OCCCN1CCOCC1,Potency,[1],38.9 µM (active)
same,Potency,[2],inactive
same,Potency,[3],inactive
same,Potency,[4],inactive
Nc1ccc(S(=O)(=O)O)cc1,Potency,[1],inactive
same,Potency,[2],inactive
same,Potency,[3],inactive
same,Potency,[4],inactive
same,Potency,[5],inactive
CN(C)CCOC1=Cc2ccccc2Sc2ccc(Cl)cc21,Potency,[1],inactive
same,Potency,[2],inactive
same,Potency,[3],18.2 µM (active)
O=C(Nc1ccccc1)Nc1ccccc1,Potency,[1],4.5 µM (active)
same,Potency,[2],22.6 µM (active)
same,Potency,[3],17.9 µM (active)
same,Potency,[4],inactive
same,Potency,[5],inactive
CCCCC(=O)O[C@]1(C(=O)CO)[C@@H](C)C[C@H]2[C@@H]3CCC4=CC(=O)C=C[C@]4(C)[C@@]3(F)[C@@H](O)C[C@@]21C,Potency,[1],79.6 µM (active)
same,Potency,[2],35.6 µM (active)
same,Potency,[3],inactive
same,Potency,[4],inactive
COCC(O)CO (stereo unspecified),Potency,[1],inactive
same,Potency,[2],inactive
same,Potency,[3],inactive
same,Potency,[4],inactive
same,Potency,[5],inactive
Cc1oncc1C(=O)Nc1ccc(C(F)(F)F)cc1,Potency,[1],8.94 µM (active) and 8.71 µM (active)
same,Potency,[2],25.2 µM (active) and 15.5 µM (active)
same,Potency,[3],1.59 µM (active) and 911 nM (active)
same,Potency,[4],inactive
NCC1CCCC(CN)C1 (stereo unspecified),Potency,[1],inactive
same,Potency,[2],inactive
same,Potency,[3],inactive
same,Potency,[4],inactive
same,Potency,[5],inactive
CC(CCc1ccc2c(c1)OCO2)NN (stereo unspecified),Potency,[1],38.9 µM (active)
same,Potency,[2],15.5 µM (active)
same,Potency,[3],1.44 µM (active)
same,Potency,[4],inactive
COC(=O)c1cc(S(N)(=O)=O)ccc1OC,Potency,[1],inactive
same,Potency,[2],inactive
same,Potency,[3],inactive
same,Potency,[4],inactive
O=c1[nH]c2ccc(S(=O)CCN3CCC(Cc4ccc(F)cc4)CC3)cc2o1 (stereo unspecified),Potency,[1],56.4 µM (active)
same,Potency,[2],inactive
same,Potency,[3],inactive
same,Potency,[4],4.36 µM (active)
O=C(CCC1CCN(Cc2ccccc2)CC1)c1ccc2c(c1)NCCCC2,Potency,[1],inactive
same,Potency,[2],inactive
same,Potency,[3],inactive
same,Potency,[4],4.77 µM (active)
same,Potency,[5],inactive
O=[N+]([O-])c1cccc(S(=O)(=O)NCCNS(=O)(=O)c2cccc([N+](=O)[O-])c2)c1,Potency,[1],3.09 µM (active)
same,Potency,[2],8.71 µM (active)
same,Potency,[3],inactive
CC(=O)N(c1onc(C)c1C)S(=O)(=O)c1ccc(N)cc1,Potency,[1],inactive
same,Potency,[2],inactive
same,Potency,[3],inactive
same,Potency,[4],inactive
CN1CCN(c2c(F)cc3c(=O)c(C(=O)O)cn4c3c2OCN4C)CC1,"activity change, negative = inhibition",[1],-8.19% [at 23.6 µM]
same,"activity change, negative = inhibition",[2],9.24% [at 23.6 µM]
same,Potency,[3],inactive
same,"activity change, negative = inhibition",[4],-1.8% [at 15.8 µM]
same,"activity change, negative = inhibition",[5],3.15% [at 23.6 µM]
Cc1ccc(Nc2nccc(N(C)c3ccc4c(C)n(C)nc4c3)n2)cc1S(N)(=O)=O,Potency,[1],inactive
same,Potency,[2],15.5 µM (active)
same,Potency,[3],inactive
same,Potency,[4],inactive
CCC(Cc1ccccc1)(C(=O)c1ccc(N2CCOCC2)cc1)N(C)C (stereo unspecified),Potency,[1],39.9 µM (active)
same,Potency,[2],35.6 µM (active)
same,Potency,[3],inactive
same,Potency,[4],13.8 µM (active)
CCN(Cc1cccc(S(=O)(=O)O)c1)c1ccc(C(=C2C=CC(=[N+](CC)Cc3cccc(S(=O)(=O)[O-])c3)C=C2)c2ccccc2)cc1,Potency,[1],62.8 µM (active)
same,Potency,[2],28 µM (active)
same,Potency,[3],inactive
same,Potency,[4],inactive
COCc1c(C(C)C)nc(C(C)C)c(/C=C/[C@@H](O)C[C@@H](O)CC(=O)O)c1-c1ccc(F)cc1,Potency,[1],inactive
same,Potency,[2],35.2 µM (active)
same,Potency,[3],30.9 µM (active)
same,Potency,[4],inactive
